Compounds with a hit are over-represented: about 5.7% of the library has one in this group of screens.
HP1b binding inh: HTS for Inhibitors of HP1-beta Chromodomain Interactions with Methylated Histone Tails; Chromobox protein homolog 1 (Homo sapiens), P83916; AlphaScreen HP1-beta / biotin-H3K9me3 peptide binding; Potency, µM (titrated, usually from 114 µM), for the others: at the highest dose activity change, negative = inhibition, usual class: inhibitors; 390,000 compounds, 0.56% hits; also: potency is read from the fitted curve at half-maximal effect; nearly all actives have a fitted effect of over 70% in size
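AlphaScreen: HP1-beta (50 nM) preformed 30 min with biotin-H3(1-18)K9me3 peptide (50 nM) in PBS pH 7.4, 0.01% Tween-20. Compound added for 30 min at RT, then streptavidin donor/nickel chelate acceptor beads (10 ug/mL) for 30 min.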
L3MBTL1 block: qHTS Assay for the Inhibitors of L3MBTL1 | AlphaScreen L3MBTL1–H3K9me1 peptide binding | Lethal(3)malignant brain tumor-like protein 1 (Homo sapiens), Q9Y468 | 230,000 compounds, 0.66% hits | Potency, µM (top dose mostly 57.1 µM), inactives show at the highest dose activity, negative = inhibition, usual class: inhibitors; also: potency is read from the fitted curve at half-maximal effect; % is scaled to controls: 0 for no effect and ±100 for the full control effect; nearly all actives have a fitted effect of over 60% in size
Target sequence (Q9Y468 whole entry, looked up): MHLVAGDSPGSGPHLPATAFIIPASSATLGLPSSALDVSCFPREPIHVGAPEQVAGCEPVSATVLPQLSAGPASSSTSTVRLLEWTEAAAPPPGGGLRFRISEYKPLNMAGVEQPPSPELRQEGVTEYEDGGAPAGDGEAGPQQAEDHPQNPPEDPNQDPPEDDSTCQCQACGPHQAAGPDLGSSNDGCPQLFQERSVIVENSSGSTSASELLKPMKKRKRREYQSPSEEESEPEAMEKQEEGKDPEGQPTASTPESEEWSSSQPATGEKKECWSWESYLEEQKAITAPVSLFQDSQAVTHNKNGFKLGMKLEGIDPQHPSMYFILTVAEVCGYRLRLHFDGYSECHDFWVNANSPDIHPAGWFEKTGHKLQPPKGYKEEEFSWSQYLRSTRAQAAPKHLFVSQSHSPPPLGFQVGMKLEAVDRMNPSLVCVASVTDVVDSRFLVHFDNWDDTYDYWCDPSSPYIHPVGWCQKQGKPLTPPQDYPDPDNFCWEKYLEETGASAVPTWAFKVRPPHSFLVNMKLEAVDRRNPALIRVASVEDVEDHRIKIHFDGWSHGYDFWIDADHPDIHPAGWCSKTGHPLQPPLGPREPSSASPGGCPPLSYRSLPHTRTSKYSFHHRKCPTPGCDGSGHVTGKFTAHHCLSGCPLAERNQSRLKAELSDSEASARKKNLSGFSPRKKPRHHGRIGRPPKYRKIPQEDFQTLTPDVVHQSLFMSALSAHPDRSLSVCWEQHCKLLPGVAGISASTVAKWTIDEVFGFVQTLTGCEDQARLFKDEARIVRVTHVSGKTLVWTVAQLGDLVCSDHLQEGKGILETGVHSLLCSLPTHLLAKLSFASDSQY
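L3MBTL1 50 nM + b-AHA-H3(1-15)K9me1 75 nM, 30 min RT; compound added, 30 min RT; streptavidin donor/Ni-chelate acceptor beads 10 ug/mL each final, 30 min RT dark; AlphaScreen read.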
JMJD2E inh: qHTS Assay for Inhibitors of Human Jumonji Domain Containing 2E (JMJD2E); JMJD2E catalytic domain, FDH-coupled NADH fluorescence (FDH is formaldehyde dehydrogenase); 230,000 compounds, 1.6% hits; Potency, µM (series often up to 57.1 µM), for inactives: top-dose activity change, negative = inhibition, actives largely listed as inhibitors; active = well fitted inhibition curve with a large enough effect, not every such curve was filed as active; inconclusive = small, poorly fitted or top-dose-only effect, or another doubt; inactive = no such curve, though single readings can be large or run the other way;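 also: potency is read from the fitted curve at half-maximal effect; 0% = wells with enzyme and -100% = buffer wells without enzyme; nearly all actives have a fitted effect of over 50% in size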
PI5P4Ka inh: qHTS for Inhibitors of phosphatidylinositol 5-phosphate 4-kinase (PI5P4K); Phosphatidylinositol 5-phosphate 4-kinase type-2 alpha (Homo sapiens), P48426; PI5P4Kalpha enzyme, ADP-Glo luminescence, 60 min; active compounds read low; max response, %; 330,000 compounds, 1.2% hits; active = max response of -50% or lower; inconclusive = between -30% and -50%; inactive = -30% or higher; also: value at the top dose of about 77 µM; % is scaled to controls: 0 for no effect and ±100 for the full control effect
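Single end-point luminescence (ADP-Glo) quantified ADP from PI5P4Kalpha turnover; ATP 5 microM final, 1 h at RT, 0.1% CHAPS and 0.28 mM EGTA in HEPES pH 7.4.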
JMJD2A Tudor inh: qHTS Assay for Inhibitors of JMJD2A-Tudor Domain; Potency, µM (highest dose often 114 µM), for inactives: at the top dose activity change, negative = inhibition, usual class: inhibitors; Lysine-specific demethylase 4A (Homo sapiens), O75164; AlphaScreen JMJD2A-Tudor / H3K4me3 peptide binding; 390,000 compounds, 4.4% hits; also: potency is read from the fitted curve at half-maximal effect; % is scaled to controls: 0 for no effect and ±100 for the full control effect; nearly all actives have a fitted effect of over 50% in size
BAZ2B block: qHTS Assay for Inhibitors of BAZ2B | Bromodomain adjacent to zinc finger domain protein 2B (Homo sapiens), Q9UIF8 | AlphaScreen BAZ2B-H3K14Ac peptide displacement | Potency, µM (titrated, usually from 114 µM), inactives show at the top dose activity change, negative = inhibition, most hits filed as inhibitors | 360,000 compounds, 4.4% hits | AID 504333, 2011; also: potency is read from the fitted curve at half-maximal effect; % is scaled to controls: 0 for no effect and ±100 for the full control effect; nearly all actives have a fitted effect of over 60% in size
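Compounds, titrated to a top concentration of 110 uM, were incubated 30 min at room temperature with preformed BAZ2B/acetyl-K14 H3 peptide complex (50 nM each). Proximity signal was measured by AlphaScreen after 20 min with beads.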
Numbers without * were called inactive; [ ] = dose if it differs, or a comment. Unless noted, calls follow the shape of the dose curve; as a rule, active = well fitted inhibition curve with a large enough effect; inconclusive = small, poorly fitted or top-dose-only effect; inactive = no such curve, though single readings can be large or run the other way.

Results for S=C(N=Nc1ccccc1)NNc1ccccc1 ?
HP1b binding inh: 16µM*; L3MBTL1 block: inconclusive; JMJD2E inh: -17%; PI5P4Ka inh: -25; JMJD2A Tudor inh: 25µM*; BAZ2B block: 35µM*

Results for Cc1nnc2c3ccccc3nc(Nc3ccccc3C(=O)O)n12 ?
HP1b binding inh: -5%; JMJD2A Tudor inh: inconclusive; BAZ2B block: -32%

What do the screens show for `S=c1[nH]nc(Cc2n[nH]c(=S)n2-c2ccccc2)n1-c1ccccc1`?
HP1b binding inh: 40%; PI5P4Ka inh: 5; JMJD2A Tudor inh: 8.9µM*; BAZ2B block: -3%

What do the screens show for `CS(=O)(=O)N(CC(=O)NCc1ccccc1)Cc1ccc(Cl)cc1`?
HP1b binding inh: 5%; JMJD2E inh: 15%; JMJD2A Tudor inh: -6%; BAZ2B block: -4%

What do the screens show for `COc1ccc(C(=O)Nc2ccc(NC(=O)c3ccccc3)cc2)cc1S(=O)(=O)N1CCOCC1`?
HP1b binding inh: 16%; PI5P4Ka inh: -9; JMJD2A Tudor inh: 9%; BAZ2B block: -14%

How did Cc1ccccc1NS(=O)(=O)c1nnc(NC(=O)c2ccc(Br)cc2)s1 do in these assays?
HP1b binding inh: 38%; PI5P4Ka inh: 6; JMJD2A Tudor inh: -16%; BAZ2B block: -21%

How did O=C(NCc1ccco1)C1CCCN1C(=O)Nc1ccc(Cl)cc1 (stereo unspecified) do in these assays?
HP1b binding inh: -4%; L3MBTL1 block: 9%; JMJD2E inh: 6%; PI5P4Ka inh: -30; JMJD2A Tudor inh: 14µM*

Results for N/C(Cn1cncn1)=N\NC(=O)c1ccc(Cl)cc1Cl ?
HP1b binding inh: inconclusive; L3MBTL1 block: 7%; JMJD2E inh: 10%; PI5P4Ka inh: 3; JMJD2A Tudor inh: 13µM*; BAZ2B block: -21%

Results for COc1ccc(/C=C/c2cccc[n+]2C)c(O)c1 ?
HP1b binding inh: 6%; L3MBTL1 block: -1%; PI5P4Ka inh: -2; JMJD2A Tudor inh: -1%; BAZ2B block: -4%

What do the screens show for `CCc1c(C)nc2nc(-c3ccccc3)nn2c1NCc1ccc(C)cc1`?
HP1b binding inh: 10%; JMJD2A Tudor inh: -31%; BAZ2B block: -21%

How did COc1cc(Cl)c(NS(=O)(=O)c2ccc3[nH]c(=O)ccc3c2)c(OC)c1 do in these assays?
HP1b binding inh: 14%[57 µM]; JMJD2A Tudor inh: -14%; BAZ2B block: 2%

What do the screens show for `Cc1oc2ccc(O)cc2c1C(=O)c1ccc(F)cc1`?
HP1b binding inh: 25%; PI5P4Ka inh: 0; JMJD2A Tudor inh: -19%

What do the screens show for `O=C(CN1C(=O)NC2(CCCC2)C1=O)NNC(=O)c1ccc(Br)cc1`?
HP1b binding inh: 35%; L3MBTL1 block: -1%; PI5P4Ka inh: -6; JMJD2A Tudor inh: 3.2µM*; BAZ2B block: 9%

How did Cc1ccc(-n2nc(CO)c(C(=O)NC(C)CCCc3ccccc3)n2)cc1C (stereo unspecified) do in these assays?
HP1b binding inh: 45%; JMJD2A Tudor inh: -13%; BAZ2B block: -2%

How did Cc1ccc(O)c(CNc2cccc3cccnc23)c1 do in these assays?
HP1b binding inh: inconclusive; L3MBTL1 block: -28%; JMJD2E inh: -19%; PI5P4Ka inh: 0; JMJD2A Tudor inh: inconclusive; BAZ2B block: 32µM*

How did O=C(CN1C(=O)/C(=C/c2ccccc2)SC1=S)N1CCN(CCc2ccccn2)CC1 do in these assays?
HP1b binding inh: -12%; PI5P4Ka inh: -13; JMJD2A Tudor inh: inconclusive; BAZ2B block: -14%

What do the screens show for `Cc1oc2ncn(C)c(=O)c2c1C(=O)N(C)c1ccccc1F`?
HP1b binding inh: 47%; JMJD2A Tudor inh: 0%; BAZ2B block: 13%[57.1 µM]

Results for CCCN1C(=O)/C(=C\c2ccncc2)SC1=Nc1ccccc1 ?
HP1b binding inh: -27%; L3MBTL1 block: -28%; JMJD2E inh: -1%; PI5P4Ka inh: 3; JMJD2A Tudor inh: inconclusive; BAZ2B block: inconclusive

How did COc1cnc(-c2ccccn2)nc1Oc1ccc(F)cc1F do in these assays?
HP1b binding inh: 44%; L3MBTL1 block: inconclusive; JMJD2E inh: 5%; PI5P4Ka inh: 5; JMJD2A Tudor inh: -32%; BAZ2B block: 40µM*

How did COC(=O)c1cc2sc(C)cc2n1Cc1ccc(Br)cc1F do in these assays?
HP1b binding inh: 66%; JMJD2A Tudor inh: 46%; BAZ2B block: 55%

What do the screens show for `Cc1cc2ccccc2n1-c1ccc(C(=O)N2CCCCC2)s1`?
HP1b binding inh: 59%; JMJD2A Tudor inh: 0%; BAZ2B block: 10%

Results for O=C(NNC(=O)c1ccccc1Br)c1ccc2nc[nH]c2c1 ?
HP1b binding inh: -7%; PI5P4Ka inh: inconclusive; JMJD2A Tudor inh: inconclusive; BAZ2B block: 50µM*

Results for O=C(Cn1cncn1)N/N=C/c1ccncc1 ?
HP1b binding inh: 27%; L3MBTL1 block: -6%; JMJD2E inh: 3%; PI5P4Ka inh: -4; JMJD2A Tudor inh: -13%; BAZ2B block: -9%

What do the screens show for `CC(=O)Nc1ccc(Nc2ccc3cc(S(=O)(=O)N4CCCCC4)ccc3n2)cc1`?
HP1b binding inh: 27%; JMJD2A Tudor inh: -22%; BAZ2B block: inconclusive

Results for Cc1cccc(NC2=C(NC(=O)c3ccccc3)C(=O)c3ccccc3C2=O)c1 ?
HP1b binding inh: 50µM*; L3MBTL1 block: inconclusive; JMJD2E inh: -17%; PI5P4Ka inh: -62*; JMJD2A Tudor inh: 25µM*; BAZ2B block: 28µM*

How did O=C(CCS(=O)(=O)c1ccc(Br)cc1)Nc1ccc2c(c1)OCO2 do in these assays?
HP1b binding inh: inconclusive; L3MBTL1 block: inconclusive; JMJD2E inh: -4%; JMJD2A Tudor inh: 50µM*; BAZ2B block: 50µM*

How did O=C1c2cccc3c(O)ccc(c23)C(=O)N1Cc1ccccc1 do in these assays?
HP1b binding inh: 50%; JMJD2E inh: -1%; PI5P4Ka inh: -63*; JMJD2A Tudor inh: 36%; BAZ2B block: 5%

What do the screens show for `CC(=O)OCCNc1cc(N2CCN(C)CC2)c2noc3c2c1C(=O)c1ccccc1-3`?
HP1b binding inh: -12%; L3MBTL1 block: inconclusive; JMJD2E inh: -20%; PI5P4Ka inh: -6; JMJD2A Tudor inh: 50µM*; BAZ2B block: 40µM*

Screens from PubChem.
